The values that follow come from PubChem BioAssay (NCATS).

Experiment [1] in a line: qHTS assay for small molecule disruptors of the mitochondrial membrane potential - 5 hr assay (AID 651755; calls by dose curve; further: nearly all actives have a fitted effect of over 40% in size; further: potency means the concentration at half of the fitted maximal effect). Put shortly: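 Read-out: ratiometric Mito-MPS fluorescence, green monomer (ex 490/em 535) vs red mitochondrial aggregate (ex 540/em 590). HepG2 cells treated 5 hr at 37C before 30 min dye loading.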
In general terms: In qHTS, concentration-response curves come from the screen itself.

In experiment [2] the target is Tumor necrosis factor (Homo sapiens) (UniProt P01375). The experiment in a line: qHTS assay to identify small molecules that stimulate Tumor Necrosis Factor-alpha (TNF-alpha) secretion (AID 651757; active means well fitted curve in the direction sought with a large enough effect in the signal ratio; the % refers to the signal ratio; further: 0% is about no effect). The method in brief:
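Secreted TNF-alpha quantified by TR-FRET sandwich of two labeled anti-TNF-alpha antibodies, incubated 3 hr at room temperature. Preceded by 17 hr, 37 C compound treatment of THP-1 cells at 3000 cells/well.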

The nature of experiment [3]: qHTS assay for environmental chemicals that activate the Aryl hydrocarbon Receptor (AhR) signaling pathway (AID 651777). Further: % of control where 0% means no effect; nearly all actives have a fitted effect of over 15% in size. As to conditions: 1A2-DRE human hepatoma cells, luciferase, 24 h; activation: active compounds read high. Put shortly:
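Reporter gene assay: hepatoma cells with DRE/CYP1A2-luciferase, 24 hr compound incubation at 37 C, 5% CO2, luminescence after One-Glo (30 min, RT).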

Experiment [4] addresses Peroxisome proliferator-activated receptor alpha (Homo sapiens) (UniProt Q07869). The experiment in a line: qHTS assay for small molecule agonists of the peroxisome proliferator-activated receptor alpha (PPARalpha) signaling pathway (AID 651778). Further: % of control where 0% means no effect. As to conditions: PathHunter PPARalpha complementation, chemiluminescence, 6 h; active compounds read high. Put shortly: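 Enzyme-fragment complementation assay in which ligand-bound PPARalpha translocates and forms an active enzyme that generates chemiluminescence. Cells were plated overnight, exposed to compound for 6 hr at 37 C, and then given detection reagent for 60 min at room temperature.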

A short description of experiment [5]: qHTS assay for small molecule agonists of the antioxidant response element (ARE) signaling pathway measured by Nrf2-dependant transcriptional activity (AID 720636; active means well fitted curve in the direction sought with a large enough effect in the repeat runs; an effect the other way counts as inactive or inconclusive;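 further: HepG2 cells with an ARE-driven luciferase reporter; % of control where 0% means no effect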). The method in brief:
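Nrf2-dependent transcription is measured in ARE-luc HepG2 cells: compound is applied for 16 hr at 37 C after a 6 hr attachment period, and luciferase activity is quantified by luminescence using ONE-Glo.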

The nature of experiment [6]: qHTS assay for small molecule agonists of the antioxidant response element (ARE) signaling pathway measured by Nrf2-dependant transcriptional activity - cell viability counter screen (AID 720653; active means well fitted curve in the direction sought with a large enough effect in the repeat runs; an effect the other way counts as inactive or inconclusive; further: on the % scale 0 is the no-effect control and ±100 the full control effect). As to conditions: ARE-bla HepG2 viability, CellTiter-Glo ATP luminescence, 16 h; active compounds read low. Put shortly:
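ARE-bla HepG2 cells treated with compounds for 16 h at 37C; this counter screen measures viability as intracellular ATP by CellTiter-Glo luminescence after 30 min at room temperature.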

Experiment [7] in a line: qHTS assay for cell viability of HEK293 cells (AID 743288). Further: on the % scale 0 is the no-effect control and ±100 the full control effect; nearly all actives have a fitted effect of over 50% in size. To be noted: ATP luminescence (CellTiter-Glo), 18 h, active compounds read low. The method in brief: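 Viable-cell counts were inferred from luciferase-based ATP content in HEK293 cells seeded at 2,000/well, pre-incubated ≥5 h, then dosed with DMSO-solubilised compounds for 18 h at 37 C.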
Experiment [8] in a line: qHTS assay for cell viability of the p53RE-bla HCT-116 cell line (AID 743292). Further: on the % scale 0 is the no-effect control and ±100 the full control effect; nearly all actives have a fitted effect of over 55% in size. Put shortly:
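ATP-based luminescence, 16 h compound exposure at 37 C, p53RE-bla HCT-116 cells at 4,000/well.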

The target in experiment [9] is Nuclear receptor subfamily 1 group I member 2 (Rattus norvegicus) (UniProt Q9R1A7). The experiment is described as follows: qHTS assay for small molecule activators of the rat pregnane X receptor (rPXR) signaling pathway (AID 651751; call rule not given here; further: 0% is about no effect). To be noted: rPXR reporter cells, luciferase (One-Glo), 24 h.
Experiment [10] in a line: qHTS assay for small molecule activators of the human pregnane X receptor (PXR) signaling pathway (AID 720659; call rule not given here; further: 0% is about no effect).
A short description of experiment [11]: qHTS assay for small molecule disruptors of the mitochondrial membrane potential - 1 hr assay (AID 651754; calls by dose curve; further: nearly all actives have a fitted effect of over 35% in size; further: potency means the concentration at half of the fitted maximal effect). The method in brief:
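Mitochondrial potential in living HepG2 cells after 1 hr compound treatment at 37C was read with Mito-MPS dye added for a further 30 min. Red aggregate and green monomer fluorescence were measured; loss of potential leaves dye as cytoplasmic monomers.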

Experiment [12] addresses Nuclear receptor ROR-gamma (Homo sapiens) (UniProt P51449). The experiment is described as follows: qHTS assay for small molecule antagonists of the retinoid-related orphan receptor gamma (ROR-gamma) signaling pathway (AID 651802).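 Further: luciferase reporter luminescence driven by ROR response element; series mostly up to about 92 µM; on the % scale 0 is the no-effect control and ±100 the full control effect; nearly all actives have a fitted effect of over 60% in size.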 Put shortly: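 Luminescence (One-Glo, 30 min RT) measured 16 h after compound addition and doxycycline induction at 37C. Reporter: RORE-luciferase under TET-inducible ROR-gamma in CHO cells.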

Experiment [13] can be described thus: qHTS assay for small molecule antagonists of the retinoid-related orphan receptor gamma (ROR-gamma) signaling pathway - cell viability counter screen (AID 720652; active means well fitted curve in the direction sought with a large enough effect in the repeat runs; an effect the other way counts as inactive or inconclusive;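 further: series mostly up to about 92 µM; compound exposure lasted 16 hr before ATP read; on the % scale 0 is the no-effect control and ±100 the full control effect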). Put shortly: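 Cytotoxicity counter screen: intracellular ATP (CellTiter-Glo luminescence) measured in the doxycycline-induced CHO RORE-luciferase reporter line after 16 hr compound exposure at 37 C, 5% CO2.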

Experiment [14] is described as follows: qHTS assay to identify small molecules that stimulate interleukin-8 (IL-8) secretion (AID 651758; active means well fitted activation curve with a large enough effect in the signal ratio; the % refers to the signal ratio; further: 0% is about no effect). Put shortly: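 Compounds are added to THP-1 cells (2000 per well) and left 16 hrs at 37 C. A labeled anti-IL-8 antibody pair is then added, and IL-8 secretion is measured by time-resolved FRET after 1-3 hrs at room temperature.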

Where “and” joins values, the source holds several entries; their conditions need not be identical. Equal entries are not always repeated. Unmarked numbers belong to inactive results. Inconclusive results are not listed. Calls of active or inactive are those of the source. Unless noted, the call rests on the fitted dose curve; in most records, active means well fitted curve in the direction sought with a large enough effect; inconclusive means small, poorly fitted or top-dose-only effect, or another doubt; inactive means no such curve, though single readings can be large; an effect the other way counts as inactive or inconclusive.

Tumor necrosis factor (Homo sapiens), sequence (P01375 whole entry, looked up): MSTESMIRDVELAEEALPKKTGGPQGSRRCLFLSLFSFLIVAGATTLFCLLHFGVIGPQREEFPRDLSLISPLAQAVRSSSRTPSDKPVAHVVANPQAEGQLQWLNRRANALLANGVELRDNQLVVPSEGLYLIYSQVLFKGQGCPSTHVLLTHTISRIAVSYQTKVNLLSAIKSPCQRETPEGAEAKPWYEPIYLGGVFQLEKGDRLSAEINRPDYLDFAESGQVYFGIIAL
Nuclear receptor ROR-gamma (Homo sapiens), sequence (P51449 whole entry, looked up): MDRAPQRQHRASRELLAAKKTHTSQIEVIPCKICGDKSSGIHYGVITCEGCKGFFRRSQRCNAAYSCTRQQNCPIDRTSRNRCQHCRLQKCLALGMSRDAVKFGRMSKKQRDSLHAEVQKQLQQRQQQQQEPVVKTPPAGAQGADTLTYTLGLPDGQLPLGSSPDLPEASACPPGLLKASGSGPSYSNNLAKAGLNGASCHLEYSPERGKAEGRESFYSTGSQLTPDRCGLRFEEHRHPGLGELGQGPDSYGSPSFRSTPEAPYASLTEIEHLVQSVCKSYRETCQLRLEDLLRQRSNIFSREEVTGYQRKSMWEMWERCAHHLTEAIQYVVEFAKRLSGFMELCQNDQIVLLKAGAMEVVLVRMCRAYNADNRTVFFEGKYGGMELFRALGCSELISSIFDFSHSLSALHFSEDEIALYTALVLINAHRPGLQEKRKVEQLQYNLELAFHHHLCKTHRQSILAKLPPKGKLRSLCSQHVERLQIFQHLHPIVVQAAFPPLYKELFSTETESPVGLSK
Peroxisome proliferator-activated receptor alpha (Homo sapiens), sequence (Q07869 whole entry, looked up, the tested form may be a part): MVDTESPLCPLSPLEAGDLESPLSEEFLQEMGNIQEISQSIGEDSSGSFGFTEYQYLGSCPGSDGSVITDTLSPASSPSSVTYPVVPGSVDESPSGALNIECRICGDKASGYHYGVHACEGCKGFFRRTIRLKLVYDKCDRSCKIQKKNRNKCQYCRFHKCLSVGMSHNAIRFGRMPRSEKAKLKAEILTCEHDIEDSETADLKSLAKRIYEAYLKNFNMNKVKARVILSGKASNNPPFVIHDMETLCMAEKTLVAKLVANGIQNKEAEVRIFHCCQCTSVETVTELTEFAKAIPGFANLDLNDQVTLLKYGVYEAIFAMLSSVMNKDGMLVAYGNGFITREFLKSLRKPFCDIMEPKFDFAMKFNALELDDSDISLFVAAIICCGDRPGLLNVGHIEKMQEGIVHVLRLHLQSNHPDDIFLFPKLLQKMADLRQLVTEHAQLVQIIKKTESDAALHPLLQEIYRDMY
Nuclear receptor subfamily 1 group I member 2 (Rattus norvegicus), sequence (Q9R1A7 whole entry, looked up): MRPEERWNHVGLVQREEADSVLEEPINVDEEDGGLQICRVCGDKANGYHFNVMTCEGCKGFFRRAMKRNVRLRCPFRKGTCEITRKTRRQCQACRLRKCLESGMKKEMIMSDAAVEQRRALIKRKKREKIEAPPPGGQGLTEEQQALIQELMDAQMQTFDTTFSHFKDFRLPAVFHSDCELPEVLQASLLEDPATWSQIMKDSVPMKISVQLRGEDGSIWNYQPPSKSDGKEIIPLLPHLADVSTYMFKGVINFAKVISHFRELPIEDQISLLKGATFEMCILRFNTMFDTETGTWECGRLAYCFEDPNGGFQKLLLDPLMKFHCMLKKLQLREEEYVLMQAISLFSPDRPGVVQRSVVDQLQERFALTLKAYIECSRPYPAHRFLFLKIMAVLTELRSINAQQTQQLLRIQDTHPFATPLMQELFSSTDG

For the compound `c1ccc2c(c1)ccc1ncccc12`, the Potency entry in experiment [1], in [2] and in [8] was “inactive” each time. Moreover, in [3], the activation was 3.95%. The max response is -1.09% in experiment [4], -7.13% in [6], 0.663% in experiment [7] and 10.2% in experiment [9]. Further, the result in [5] and in experiment [10] was inactive.

As for `CC(C)c1ccccc1`, the Potency entry in experiment [11], in experiment [1] and in experiment [12] was “inactive” each time. Further, the activation in experiment [3] was -1.48%. Also, the max response in experiment [4] was 3.38%; in experiment [6] it was -7.17%; in [7], -0.678%; in experiment [9] it was -5.7%. Moreover, the result in [5] and in experiment [10] was inactive.

As for `c1ccc(Nc2ccccc2)cc1`, the Potency result in [11], in experiment [1], in [12], in [13] and in [8] was “inactive” in each case. Besides, in [3], the activation is 0.217% and 3.92%. Moreover, the max response was -3.04% and -2.25% in experiment [4]; -1.43% and -3.7% in [6]; -6.24% and -7.97% in experiment [7]; 1.12% and -1.15% in [9]. Besides, the result in experiment [5] and in [10] was inactive.

Turning to `O=C1CCC(=O)O1`, the Potency result in experiment [1], in experiment [2], in [12], in experiment [13] and in experiment [8] was “inactive” in each case. The activation in experiment [3] is -1.39%. Further, the max response in [4] was 3.38%; in [6] it was -3.63%; in [7], -3.25%; in [9], -4.75%. For the same compound, the outcome in experiment [5] and in [10] was inactive.

As to `Cc1ccc([N+](=O)[O-])c(N)c1`, the Potency entry in [11], in experiment [1], in experiment [12] and in experiment [8] was “inactive” in each case. In addition, the activation in experiment [3] was 0.147%. Further, the max response in experiment [4] is -3.68%; in experiment [6], 6.11%; in experiment [7], -6.54%; in [9], -3.2%. The compound was classed as inactive in experiment [5] and in experiment [10].

`Cc1cc(C2(c3cc(C)c(O)cc3C)OS(=O)(=O)c3ccccc32)c(C)cc1O`: the Potency result in [11], in experiment [1], in experiment [12], in experiment [13] and in experiment [8] was “inactive” throughout. Further, in [3], the activation is 0.42%. The max response in experiment [4] is -10.4%; in experiment [6] it was -15.6%; in experiment [7], -2.41%; in experiment [9] it was -3.33%. Also, the result in experiment [5] was inactive.

`CNC(=O)N(c1ccccc1)c1ccccc1`: the Potency result in [11], in [1], in experiment [13] and in experiment [8] was “inactive” throughout. The activation in experiment [3] was -0.495%. The max response is -2.12% in experiment [4], -11.7% in experiment [6], 1.15% in experiment [7] and 1.74% in experiment [9]. Besides, the call in experiment [5] and in experiment [10] was inactive.

Consider `CN(C)c1cccc(O)c1`, for which the Potency entry in experiment [11], in experiment [1] and in [8] was “inactive” in each case. For the same compound, the activation in experiment [3] is 6.91%. Moreover, the max response in experiment [4] is -3.12%; in [6], -0.49%; in experiment [7], -2.96%; in experiment [9], 1.23%. The outcome in experiment [5] and in [10] was inactive.

Regarding `CCN(CC)c1cccc(O)c1`, the Potency result in experiment [11], in experiment [1], in experiment [12], in experiment [13] and in [8] was “inactive” in each case. The activation in experiment [3] is 4.44%. The max response in [4] is -5.23%; in [6], 5.34%; in experiment [7], -2.87%; in experiment [9], 3.46%. Besides, in experiment [5], the outcome was inactive.

In the case of `Nc1cc(Cl)c([N+](=O)[O-])cc1O`, the Potency in experiment [11] and in [1] was 33.5 µM (active) each time. Besides, the activation in [3] was 6.24%. Also, the max response was -6.88% in experiment [4], -1.27% in experiment [6], -3.32% in experiment [7] and 3.19% in experiment [9]. Moreover, the Potency result in experiment [12] and in experiment [13] was “inactive” throughout. The compound was called inactive in experiment [10].

For the compound `Cc1cc([N+](=O)[O-])ccc1N`, the Potency entry in experiment [11], in experiment [13] and in [8] was “inactive” each time. Further, the activation in experiment [3] was 0.911%. For the same compound, the max response in experiment [4] is -7.44%; in experiment [6], -20.9%; in experiment [7], -5.02%; in [9], 2.26%. Further, the result in experiment [5] and in experiment [10] was inactive.

With `COc1cccc(N)c1`, the Potency entry in [11], in [1], in [12], in experiment [13] and in experiment [8] was “inactive” throughout. The max response in experiment [4] was -3.67%; in [6] it was 10.6%; in experiment [7], -0.119%; in experiment [9] it was 12.1%. Moreover, the call in experiment [5] and in [10] was inactive.

Turning to `CCCC(C)CO` (stereo not given), the Potency entry in experiment [11], in experiment [1], in [12] and in experiment [8] was “inactive” throughout. For the same compound, the activation in [3] was -0.17%. For the same compound, the max response in experiment [4] is -5.48%; in experiment [6], 13.6%; in [7], -5.68%; in experiment [9], 0.794%. Moreover, the compound was called inactive in experiment [5] and in experiment [10].

Regarding `O=Cc1ccc(C(=O)O)cc1`, the Potency entry in [11], in experiment [2], in experiment [12], in experiment [13] and in experiment [8] was “inactive” each time. Moreover, in experiment [3], the activation was -0.237%. Moreover, the max response was -5.11% in experiment [4], -13.7% in [6], -0.895% in experiment [7] and -2.3% in [9]. The result in experiment [5] and in experiment [10] was inactive.

For `CCCCC(CC)CNCC(CC)CCCC` (stereo not given), the Potency result in [11], in [1], in experiment [12], in [13] and in [8] was “inactive” in each case. Also, the max response in experiment [4] is -0.499%; in experiment [6], 3.58%; in experiment [7], -4.58%; in [9] it was -1.1%. In addition, the compound was classed as inactive in [5] and in experiment [10].

Consider `Cc1cccc2sc(N)nc12`, for which the Potency entry in [1], in [12], in experiment [13] and in experiment [8] was “inactive” throughout. The max response in experiment [4] is -1.18%; in experiment [6], -5.19%; in [7], 2.69%; in experiment [9], 7.23%. Besides, the compound was classed as inactive in experiment [5] and in experiment [10].

In the case of `CC(C)(c1cc(Br)c(OCC(Br)CBr)c(Br)c1)c1cc(Br)c(OCC(Br)CBr)c(Br)c1` (stereo not given), the Potency result in experiment [2], in experiment [14], in [12], in experiment [13] and in [8] was “inactive” in each case. In [3], the activation was -1.38%. Besides, the max response in [4] was -5.28%; in [6], -4.49%; in experiment [7], -17.5%; in [9] it was 6.37%. Besides, the outcome in experiment [5] and in [10] was inactive.
